Our source for the outcome and AC50 values is PubChem BioAssay (EPA / NIEHS).

Records with an inconclusive call do not appear. The source made the active and inactive calls. How the source made its calls: active means hit-call score of the fitted dose curve at least 0.9, where 1 is the maximum; inconclusive means response in the unintended direction; inactive means score below 0.9.

Assay [1] concerns the target human Adrenergic, Beta 3 Receptor (Adrb3), ADRB3 (gene 155) (UniProt P13945). Put plainly: NVS_GPCR_hAdrb3: NovaScreen (NVS) G Protein-Coupled Receptor Assay for human Adrenergic, Beta 3 Receptor (Adrb3) (AID 2283262). A digest of the protocol: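 A cell-free filter binding assay read by scintillation counting, with displacement of a specific radioligand measured after 1 hour. The receptor source was SK-N-MC extracts (cells pretreated with isoproterenol and 8-bromo-cAMP). Compounds were first tested at 25 uM in duplicate and then in concentration series.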

In assay [2] the target is human Leukotriene B4 Receptor 1 (LTB4-BLT1), LTB4R (gene 1241) (UniProt Q15722). Put plainly: NVS_GPCR_hLTB4_BLT1: NovaScreen (NVS) G Protein-Coupled Receptor Assay for human Leukotriene B4 Receptor 1 (LTB4-BLT1) (AID 2283271). An outline of the steps: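 Cell-free human neutrophil receptor preparation, 1 h exposure, radioligand binding read by filter scintillation counting. Single 25 uM duplicate screen, then concentration series topping at 50 uM; binding loss scored against DMSO baseline.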
human Leukotriene B4 Receptor 1 (LTB4-BLT1), LTB4R (gene 1241), sequence (Q15722 whole entry, looked up): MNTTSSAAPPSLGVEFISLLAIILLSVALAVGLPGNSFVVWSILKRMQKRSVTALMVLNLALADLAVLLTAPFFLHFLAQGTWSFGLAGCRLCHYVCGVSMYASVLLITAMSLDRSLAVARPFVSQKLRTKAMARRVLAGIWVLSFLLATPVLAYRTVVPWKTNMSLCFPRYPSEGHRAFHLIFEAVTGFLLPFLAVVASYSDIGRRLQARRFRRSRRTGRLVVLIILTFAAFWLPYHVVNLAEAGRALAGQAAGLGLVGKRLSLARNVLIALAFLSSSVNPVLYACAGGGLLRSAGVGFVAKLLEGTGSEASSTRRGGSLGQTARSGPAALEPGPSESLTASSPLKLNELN

Assay [3] concerns the target human Neurokinin, NK2 Receptor, TACR2 (gene 6865) (UniProt P21452). Nature of the assay: NVS_GPCR_hNK2: NovaScreen (NVS) G Protein-Coupled Receptor Assay for human Neurokinin, NK2 Receptor (AID 2283278).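 Further: actives reduce bound radioligand signal relative to DMSO baseline.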 A digest of the protocol:
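Radioligand binding on membranes from CHO cells expressing receptor, filter-based scintillation read 4 h after dosing. Initial duplicate screen at 25 uM, actives in concentration series; loss of signal versus DMSO.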

Assay [4] has as its target human Adrenergic, Alpha 2c Receptor (Adra2C), ADRA2C (gene 152) (UniProt P18825). Nature of the assay: NVS_GPCR_hAdra2C: NovaScreen (NVS) G Protein-Coupled Receptor Assay for human Adrenergic, Alpha 2c Receptor (Adra2C) (AID 2283259). A digest of the protocol: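 Screened first in duplicate at 25 uM, with actives then run as concentration series. Membranes from Sf9 cells were exposed for 1 h, and displacement of radioligand was counted after filtration, using DMSO as baseline.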

Assay [5] concerns the target Beta-2 adrenergic receptor (Homo sapiens) (UniProt P07550). Put plainly: NVS_GPCR_hAdrb2: NovaScreen (NVS) G Protein-Coupled Receptor Assay for human Adrenergic, Beta 2 Receptor (Adrb2) (AID 2283261). A digest of the protocol:
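Compounds screened in duplicate at 25 uM, then actives in concentration series. Human beta-2 receptor from CHO material, cell-free; radioligand displacement after 1 h measured by filtration and scintillation against DMSO baseline.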

Assay [6] deals with human Dopamine Receptor D4.4 (DRD4.4), DRD4 (gene 1815) (UniProt P21917). Put plainly: NVS_GPCR_hDRD4.4: NovaScreen (NVS) G Protein-Coupled Receptor Assay for human Dopamine Receptor D4.4 (DRD4.4) (AID 2283264). An outline of the steps:
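Filter-binding assay with a tritiated or iodinated ligand, cell-free receptor prepared from CHO, 1 hour. Loss of bound radioactivity versus DMSO; single 25 uM duplicate screen, then concentration-response for actives.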

Assay [7] has as its target human Dopamine Receptor D2 (DRD2), DRD2 (gene 1813) (UniProt P14416). Nature of the assay: NVS_GPCR_hDRD2s: NovaScreen (NVS) G Protein-Coupled Receptor Assay for human Dopamine Receptor D2 (DRD2) (AID 2283266). An outline of the steps:
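Test compound (25 uM, duplicate in the primary screen; concentration series at follow-up) competed with radioligand for human DRD2 in CHO-derived membrane protein. Filter-based scintillation counting was done 1.5 hours after dosing, with loss of signal analysed against DMSO.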

Assay [8] has as its target human Histamine 1 Receptor (H1), HRH1 (gene 3269) (UniProt P35367). Put plainly: NVS_GPCR_hH1: NovaScreen (NVS) G Protein-Coupled Receptor Assay for human Histamine 1 Receptor (H1) (AID 2283268). A digest of the protocol:
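Filter-based scintillation detection of radioligand binding to human H1, 1 h incubation; chemicals screened in duplicate at 25 uM, then concentration-response; signal loss relative to DMSO taken as activity.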

In assay [9] the target is D(1A) dopamine receptor (Homo sapiens) (UniProt P21728). Nature of the assay: NVS_GPCR_hDRD1: NovaScreen (NVS) G Protein-Coupled Receptor Assay for human Dopamine Receptor D1 (DRD1) (AID 2283269). A digest of the protocol: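 Radioligand displacement binding on membranes/protein extracted from HEK293 expressing human D1, cell-free; read 1 h after dosing by filter-based scintillation counting. Primary screen in duplicate at 25 uM, actives followed up in concentration series; signal loss versus DMSO baseline.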
D(1A) dopamine receptor (Homo sapiens), sequence (P21728 whole entry, looked up): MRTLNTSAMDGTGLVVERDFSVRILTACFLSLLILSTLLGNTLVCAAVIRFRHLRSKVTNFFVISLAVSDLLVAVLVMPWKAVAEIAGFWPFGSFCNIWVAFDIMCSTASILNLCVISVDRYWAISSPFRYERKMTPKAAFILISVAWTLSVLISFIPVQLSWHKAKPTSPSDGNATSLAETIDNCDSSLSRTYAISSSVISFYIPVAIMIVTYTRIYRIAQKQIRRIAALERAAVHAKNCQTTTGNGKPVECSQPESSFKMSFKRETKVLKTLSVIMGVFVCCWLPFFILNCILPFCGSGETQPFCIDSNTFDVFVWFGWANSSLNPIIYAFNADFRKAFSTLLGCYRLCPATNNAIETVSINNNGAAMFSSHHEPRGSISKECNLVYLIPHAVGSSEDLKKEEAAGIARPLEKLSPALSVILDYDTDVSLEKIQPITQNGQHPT

The target of assay [10] is Muscarinic acetylcholine receptor M1 (Homo sapiens) (UniProt P11229). Put plainly: NVS_GPCR_hM1: NovaScreen (NVS) G Protein-Coupled Receptor Assay for human Muscarinic, M1 Receptor (AID 2283270). An outline of the steps: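 Actives from a duplicate 25 uM single-point screen were retested in concentration series. Binding measured as displacement of a radioligand from CHO-derived receptor preparation, 1 h incubation, filtration and scintillation counting, analysed as signal loss against DMSO.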

The target of assay [11] is Muscarinic acetylcholine receptor M3 (Homo sapiens) (UniProt P20309). Nature of the assay: NVS_GPCR_hM3: NovaScreen (NVS) G Protein-Coupled Receptor Assay for human Muscarinic, M3 Receptor (AID 2283272). A digest of the protocol:
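Radioligand displacement binding on human M3 receptor in CHO-derived membranes, 1 h incubation, filter-based scintillation counting. Primary screen in duplicate at 25 uM; actives followed up in concentration series; loss of signal versus DMSO.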

For assay [12], the target named is human Muscarinic, M4 Receptor, CHRM4 (gene 1132) (UniProt P08173). Nature of the assay: NVS_GPCR_hM4: NovaScreen (NVS) G Protein-Coupled Receptor Assay for human Muscarinic, M4 Receptor (AID 2283274). A digest of the protocol:
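Filter-based scintillation counting of radioligand bound to CHO-expressed human M4 preparations after 1 h; loss of signal fitted versus DMSO. Initial duplicate testing at 25 uM, concentration-response follow-up for actives.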

The target of assay [13] is Muscarinic acetylcholine receptor M5 (Homo sapiens) (UniProt P08912). Put plainly: NVS_GPCR_hM5: NovaScreen (NVS) G Protein-Coupled Receptor Assay for human Muscarinic, M5 Receptor (AID 2283275). An outline of the steps:
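Chemicals passing a primary duplicate screen at 25 uM were run as singleton concentration series, maximum 50 uM. Displacement of a specific radioligand from CHO-extracted receptor was read by filter scintillation after 1 h, relative to DMSO.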

Assay [14] deals with human Neuropeptide Receptor Y1 (NPY1), NPY1R (gene 4886) (UniProt P25929). Nature of the assay: NVS_GPCR_hNPY1: NovaScreen (NVS) G Protein-Coupled Receptor Assay for human Neuropeptide Receptor Y1 (NPY1) (AID 2283276). An outline of the steps: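 Displacement of specific radioligand from NPY1 receptor of SK-N-MC origin, read by filtration and scintillation after 1 h. Compounds first tested at 25 uM in duplicate, then actives in concentration series; signal loss relative to DMSO.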

Assay [15] addresses human Adrenergic, Alpha 2A Receptor (Adra2A), ADRA2A (gene 150) (UniProt P08913). Nature of the assay: NVS_GPCR_hAdra2A: NovaScreen (NVS) G Protein-Coupled Receptor Assay for human Adrenergic, Alpha 2A Receptor (Adra2A) (AID 2283257). An outline of the steps:
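Displacement of a specific radioligand from HT29 membrane protein was counted by filter scintillation after 1 h. Compounds were screened in duplicate at 25 uM, and actives were retested in concentration series. Fitting was positive-direction against DMSO.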

Assay [16] addresses human Adrenergic, Beta 1 Receptor (Adrb1), ADRB1 (gene 153) (UniProt P08588). Put plainly: NVS_GPCR_hAdrb1: NovaScreen (NVS) G Protein-Coupled Receptor Assay for human Adrenergic, Beta 1 Receptor (Adrb1) (AID 2283258). A digest of the protocol: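 Membranes/protein extracted from human neuroepithelioma cells, radioligand competition binding read by filtration and scintillation 2 h post-dose. Single 25 uM duplicate screen, then concentration-response follow-up; DMSO as negative control.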

Assay [17] deals with Neuropeptide Y receptor type 2 (Homo sapiens) (UniProt P49146). Nature of the assay: NVS_GPCR_hNPY2: NovaScreen (NVS) G Protein-Coupled Receptor Assay for human Neuropeptide Receptor Y2 (NPY2) (AID 2283277). A digest of the protocol:
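Chemicals were first tested in duplicate at 25 uM, then actives in singleton concentration series to 50 uM. Tracer binding to SK-N-MC-derived protein measured cell-free after 1 h via filter scintillation; signal loss relative to DMSO.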

The target in assay [18] is Type-1 angiotensin II receptor (Homo sapiens) (UniProt P30556). Put plainly: NVS_GPCR_hAT1: NovaScreen (NVS) G Protein-Coupled Receptor Assay for human Angiotensin II receptor type 1 (AT1) (AID 2283263). A digest of the protocol:
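Hits from a 25 uM duplicate screen (threshold e.g. 30% inhibition) were run in concentration-response with 50 uM top concentration. Displacement of specific radioligand from KAN-TS membrane preparations measured after 3 h by filter scintillation, DMSO as baseline.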

Assay [19] concerns the target human Endothelin Receptor Type A (ETA), EDNRA (gene 1909) (UniProt P25101). Nature of the assay: NVS_GPCR_hETA: NovaScreen (NVS) G Protein-Coupled Receptor Assay for human Endothelin Receptor Type A (ETA) (AID 2283265). A digest of the protocol:
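Binding of radioligand to membrane protein extracted from SH-SY5Y cells was read by filtration and scintillation after 3 h. Compounds were screened at 25 uM in duplicate, with hits followed up in singleton concentration series to 50 uM.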

human Dopamine Receptor D4.4 (DRD4.4), DRD4 (gene 1815), sequence (P21917 whole entry, looked up): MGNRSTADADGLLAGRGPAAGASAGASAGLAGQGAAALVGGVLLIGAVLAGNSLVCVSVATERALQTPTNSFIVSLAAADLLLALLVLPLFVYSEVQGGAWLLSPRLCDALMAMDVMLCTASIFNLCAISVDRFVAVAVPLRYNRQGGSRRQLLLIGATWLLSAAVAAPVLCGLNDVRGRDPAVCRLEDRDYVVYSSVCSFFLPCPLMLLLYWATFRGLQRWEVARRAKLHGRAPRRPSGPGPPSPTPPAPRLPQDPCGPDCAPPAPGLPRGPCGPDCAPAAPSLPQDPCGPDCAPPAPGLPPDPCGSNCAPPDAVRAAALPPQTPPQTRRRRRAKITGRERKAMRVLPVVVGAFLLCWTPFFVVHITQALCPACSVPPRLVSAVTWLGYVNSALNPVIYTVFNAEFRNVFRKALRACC
Muscarinic acetylcholine receptor M5 (Homo sapiens), sequence (P08912 whole entry, looked up): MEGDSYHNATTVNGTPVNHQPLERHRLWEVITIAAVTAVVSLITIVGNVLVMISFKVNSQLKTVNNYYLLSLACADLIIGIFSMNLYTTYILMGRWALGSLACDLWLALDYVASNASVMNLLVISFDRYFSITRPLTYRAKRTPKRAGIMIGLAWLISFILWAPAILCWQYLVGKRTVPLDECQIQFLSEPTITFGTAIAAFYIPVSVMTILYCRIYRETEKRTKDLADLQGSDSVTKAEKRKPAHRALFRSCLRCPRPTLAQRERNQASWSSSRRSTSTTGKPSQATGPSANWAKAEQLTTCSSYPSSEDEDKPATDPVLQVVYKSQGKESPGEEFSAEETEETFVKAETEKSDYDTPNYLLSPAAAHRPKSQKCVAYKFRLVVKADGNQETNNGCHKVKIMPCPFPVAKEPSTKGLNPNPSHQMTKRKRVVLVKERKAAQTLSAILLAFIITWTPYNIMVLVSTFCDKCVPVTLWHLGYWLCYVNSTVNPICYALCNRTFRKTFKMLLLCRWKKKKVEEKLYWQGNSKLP
human Adrenergic, Alpha 2c Receptor (Adra2C), ADRA2C (gene 152), sequence (P18825 whole entry, looked up): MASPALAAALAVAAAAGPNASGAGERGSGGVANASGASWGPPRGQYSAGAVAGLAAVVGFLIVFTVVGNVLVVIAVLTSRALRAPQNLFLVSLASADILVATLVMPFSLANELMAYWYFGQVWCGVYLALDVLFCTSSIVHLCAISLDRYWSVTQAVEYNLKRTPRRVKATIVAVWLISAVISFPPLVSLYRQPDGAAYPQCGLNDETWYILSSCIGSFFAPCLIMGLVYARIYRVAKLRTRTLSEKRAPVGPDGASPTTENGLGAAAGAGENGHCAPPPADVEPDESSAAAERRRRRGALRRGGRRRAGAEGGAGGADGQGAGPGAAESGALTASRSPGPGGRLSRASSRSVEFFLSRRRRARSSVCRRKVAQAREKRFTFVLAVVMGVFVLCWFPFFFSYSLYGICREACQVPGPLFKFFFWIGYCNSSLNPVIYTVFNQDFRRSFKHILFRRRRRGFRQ
Beta-2 adrenergic receptor (Homo sapiens), sequence (P07550 whole entry, looked up): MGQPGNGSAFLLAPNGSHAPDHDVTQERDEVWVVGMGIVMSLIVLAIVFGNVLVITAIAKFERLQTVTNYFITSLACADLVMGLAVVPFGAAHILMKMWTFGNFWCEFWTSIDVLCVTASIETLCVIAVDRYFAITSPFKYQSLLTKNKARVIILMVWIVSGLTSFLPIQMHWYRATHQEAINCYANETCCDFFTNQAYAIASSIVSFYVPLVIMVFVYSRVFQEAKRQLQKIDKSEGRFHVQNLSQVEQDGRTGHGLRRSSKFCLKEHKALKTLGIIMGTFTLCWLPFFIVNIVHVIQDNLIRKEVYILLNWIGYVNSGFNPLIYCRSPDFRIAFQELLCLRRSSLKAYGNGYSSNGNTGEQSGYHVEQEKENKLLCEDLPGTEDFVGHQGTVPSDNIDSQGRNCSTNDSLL
human Dopamine Receptor D2 (DRD2), DRD2 (gene 1813), sequence (P14416 whole entry, looked up): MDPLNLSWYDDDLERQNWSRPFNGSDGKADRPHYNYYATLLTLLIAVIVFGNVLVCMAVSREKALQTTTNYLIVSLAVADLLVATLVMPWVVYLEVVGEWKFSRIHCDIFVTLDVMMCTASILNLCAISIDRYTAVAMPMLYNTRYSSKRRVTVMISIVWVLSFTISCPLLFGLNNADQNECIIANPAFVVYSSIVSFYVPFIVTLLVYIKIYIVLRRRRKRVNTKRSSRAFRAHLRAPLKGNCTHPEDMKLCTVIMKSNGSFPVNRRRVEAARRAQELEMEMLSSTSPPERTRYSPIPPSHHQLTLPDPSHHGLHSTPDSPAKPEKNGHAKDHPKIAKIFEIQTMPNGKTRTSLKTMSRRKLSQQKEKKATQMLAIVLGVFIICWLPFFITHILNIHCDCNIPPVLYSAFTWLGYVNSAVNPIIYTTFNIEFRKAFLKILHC
human Muscarinic, M4 Receptor, CHRM4 (gene 1132), sequence (P08173 whole entry, looked up): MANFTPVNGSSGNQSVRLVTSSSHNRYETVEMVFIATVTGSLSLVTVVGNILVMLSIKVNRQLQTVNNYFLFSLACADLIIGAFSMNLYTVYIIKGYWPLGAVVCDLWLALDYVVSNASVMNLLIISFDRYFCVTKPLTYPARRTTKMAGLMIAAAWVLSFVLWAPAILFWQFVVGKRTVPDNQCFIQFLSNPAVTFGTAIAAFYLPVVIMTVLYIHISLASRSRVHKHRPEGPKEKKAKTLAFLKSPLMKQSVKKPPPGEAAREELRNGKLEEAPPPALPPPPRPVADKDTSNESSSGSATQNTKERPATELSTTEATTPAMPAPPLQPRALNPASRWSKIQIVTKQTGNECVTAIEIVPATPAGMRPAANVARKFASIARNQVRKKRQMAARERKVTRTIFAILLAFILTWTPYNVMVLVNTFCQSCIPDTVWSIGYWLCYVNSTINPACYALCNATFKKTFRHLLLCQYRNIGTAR
human Neurokinin, NK2 Receptor, TACR2 (gene 6865), sequence (P21452 whole entry, looked up): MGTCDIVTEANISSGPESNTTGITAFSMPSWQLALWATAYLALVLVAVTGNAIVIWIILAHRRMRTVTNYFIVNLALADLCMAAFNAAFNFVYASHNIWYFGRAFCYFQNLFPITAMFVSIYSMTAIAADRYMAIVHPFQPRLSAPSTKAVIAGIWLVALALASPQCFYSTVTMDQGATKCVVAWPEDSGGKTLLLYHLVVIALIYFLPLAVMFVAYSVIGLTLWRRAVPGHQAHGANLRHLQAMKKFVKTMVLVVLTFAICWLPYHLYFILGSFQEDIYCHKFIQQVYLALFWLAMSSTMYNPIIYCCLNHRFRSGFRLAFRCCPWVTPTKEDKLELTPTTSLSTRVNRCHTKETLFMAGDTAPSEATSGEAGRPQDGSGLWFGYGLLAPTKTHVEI
Neuropeptide Y receptor type 2 (Homo sapiens), sequence (P49146 whole entry, looked up): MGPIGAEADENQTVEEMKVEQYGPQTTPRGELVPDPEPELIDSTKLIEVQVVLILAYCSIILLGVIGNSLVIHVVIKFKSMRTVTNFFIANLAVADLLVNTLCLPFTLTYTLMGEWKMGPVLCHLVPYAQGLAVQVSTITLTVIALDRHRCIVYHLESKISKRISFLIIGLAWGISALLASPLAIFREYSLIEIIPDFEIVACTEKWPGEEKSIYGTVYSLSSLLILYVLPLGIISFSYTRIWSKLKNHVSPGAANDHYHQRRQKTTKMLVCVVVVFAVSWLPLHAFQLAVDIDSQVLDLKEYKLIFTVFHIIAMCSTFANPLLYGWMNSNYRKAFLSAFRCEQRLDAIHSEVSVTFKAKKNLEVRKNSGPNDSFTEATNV
human Adrenergic, Beta 3 Receptor (Adrb3), ADRB3 (gene 155), sequence (P13945 whole entry, looked up): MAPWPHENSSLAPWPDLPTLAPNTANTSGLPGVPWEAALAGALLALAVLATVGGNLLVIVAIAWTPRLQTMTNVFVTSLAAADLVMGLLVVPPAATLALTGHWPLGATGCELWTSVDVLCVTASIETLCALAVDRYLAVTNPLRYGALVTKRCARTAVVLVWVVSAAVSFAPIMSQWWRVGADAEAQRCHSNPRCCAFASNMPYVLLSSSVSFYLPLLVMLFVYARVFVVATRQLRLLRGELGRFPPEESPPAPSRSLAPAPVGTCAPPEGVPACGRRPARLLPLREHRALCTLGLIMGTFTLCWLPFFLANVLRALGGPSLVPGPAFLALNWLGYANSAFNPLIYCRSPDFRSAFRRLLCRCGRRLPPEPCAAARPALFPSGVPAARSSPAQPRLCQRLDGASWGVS

`Cc1oc2c(NC(=O)c3c(Cl)cccc3Cl)cccc2c1C(C)(C)O`: the outcome in assay [1] and in assay [3] was inactive. For the same compound, in [2], the concentration at half-maximal activity (AC50) was 11.7 µM (active).

On to `CCN(CC)C(=O)c1cc(S(=O)(=O)Cc2ccccc2)c(N2CCC(c3ccccc3)CC2)cc1N(CC)CCN(C)C`, for which the concentration at half-maximal activity (AC50) in assay [4] is 9.22 µM (active); in [5], 16.5 µM (active); in assay [6], 16.3 µM (active); in [7], 1.05 µM (active); in assay [9], 5.59 µM (active); in assay [10], 8.82 µM (active). The half-maximal activity concentration (AC50) in assay [11] is 7.89 µM (active); in assay [12], 9.84 µM (active); in assay [13], 6.24 µM (active); in [14], 14.6 µM (active); in assay [3], 4.95 µM (active). The compound was called inactive in [1] and in [8].

Turning to `NCc1cccc(C2CCN(C(=O)c3ccc(C#Cc4ccccc4F)o3)CC2)c1`, the concentration at half-maximal activity (AC50) in [15] was 25 µM (active); in [16], 20.6 µM (active); in [4], 4.51 µM (active); in [5], 12.6 µM (active); in [6] it was 25 µM (active); in assay [7], 9.74 µM (active). In addition, the AC50 was 22.1 µM (active) in assay [8]; 5.14 µM (active) in assay [9]; 1.78 µM (active) in assay [10]; 25 µM (active) in [2]; 0.929 µM (active) in assay [11]; 0.882 µM (active) in [12]. Moreover, the figures for the half-maximal activity concentration (AC50) in assay [13], in assay [17] and in assay [3] were 4.14 µM (active), 2.33 µM (active) and 2.9 µM (active), respectively. In addition, the result in assay [1] was inactive.

On to `CO[C@H]1/C=C/O[C@@]2(C)Oc3c(C)c(O)c4c(O)c(c(/C=N/N5CCN(C)CC5)c(O)c4c3C2=O)NC(=O)/C(C)=C\C=C\[C@H](C)[C@H](O)[C@@H](C)[C@@H](O)[C@@H](C)[C@H](OC(C)=O)[C@@H]1C`, for which the compound was called inactive in assay [18]. Also, in [17], the concentration at half-maximal activity (AC50) is 0.0867 µM (active).

Consider `O=C(Nc1ccc(Cl)cc1)Nc1ccc(Cl)c(Cl)c1`, for which, in assay [7], the compound was classed as inactive.

Regarding `Cc1cc(F)ccc1-c1cc(N2CC[C@@H](O)[C@H]2CO)ncc1N(C)C(=O)C(C)(C)c1cc(C(F)(F)F)cc(C(F)(F)F)c1`, the half-maximal activity concentration (AC50) in assay [16] was 20.4 µM (active); in [4], 5.39 µM (active); in assay [7] it was 7.16 µM (active); in assay [9], 5.89 µM (active); in [13] it was 15 µM (active); in assay [3], 0.181 µM (active). Also, the compound was called inactive in assay [5].

For `CC(O)CC(C)(C)O` (stereo unspecified), the concentration at half-maximal activity (AC50) in assay [1] was 0.159 µM (active).

Consider `CN(C)c1ccc(C(=C2C=CC(=[N+](C)C)C=C2)c2ccc(N(C)C)cc2)cc1`, for which the AC50 in assay [15] is 2.59 µM (active); in assay [4], 1.79 µM (active); in assay [5], 14.4 µM (active); in assay [1], 16.3 µM (active); in assay [6], 1.11 µM (active); in assay [19] it was 1.81 µM (active). Also, the concentration at half-maximal activity (AC50) in [7] was 2.02 µM (active); in assay [2], 8.85 µM (active); in [12] it was 0.863 µM (active); in [13] it was 0.861 µM (active); in [14], 13.3 µM (active); in assay [17], 16.6 µM (active). For the same compound, the concentration at half-maximal activity (AC50) in assay [3] is 3.82 µM (active).
